According to PubChem BioAssay AID1477 (National Center for Advancing Translational Sciences (NCATS), 2009):
In all, about 230,000 compounds went through this assay and fewer than 10 were called active. Inconclusive results (about 3%) are left out. The call rests on the fitted dose curve; in most records, active means well fitted curve in the direction sought with a large enough effect; inconclusive means small, poorly fitted or top-dose-only effect, or effect the other way, or another doubt; inactive means no such curve, though single readings can be large or run the other way. These entries were drawn from the full list.

The compounds below were run against Runt-related transcription factor 1 (Homo sapiens) + Core-binding factor subunit beta (Homo sapiens) (UniProt Q01196+Q13951) (assay: qHTS Assay for Compounds Blocking the Interaction Between CBF-beta and RUNX1 for the Treatment of Acute Myeloid Leukemia). Details: AlphaScreen CBFb-His/RUNX1-biotin binding, biochemical; series mostly up to 59.8 µM; activity, negative = inhibition: at the top concentration.
Chain of Runt-related transcription factor 1 (Homo sapiens) + Core-binding factor subunit beta (Homo sapiens) (Q01196 whole entry, looked up): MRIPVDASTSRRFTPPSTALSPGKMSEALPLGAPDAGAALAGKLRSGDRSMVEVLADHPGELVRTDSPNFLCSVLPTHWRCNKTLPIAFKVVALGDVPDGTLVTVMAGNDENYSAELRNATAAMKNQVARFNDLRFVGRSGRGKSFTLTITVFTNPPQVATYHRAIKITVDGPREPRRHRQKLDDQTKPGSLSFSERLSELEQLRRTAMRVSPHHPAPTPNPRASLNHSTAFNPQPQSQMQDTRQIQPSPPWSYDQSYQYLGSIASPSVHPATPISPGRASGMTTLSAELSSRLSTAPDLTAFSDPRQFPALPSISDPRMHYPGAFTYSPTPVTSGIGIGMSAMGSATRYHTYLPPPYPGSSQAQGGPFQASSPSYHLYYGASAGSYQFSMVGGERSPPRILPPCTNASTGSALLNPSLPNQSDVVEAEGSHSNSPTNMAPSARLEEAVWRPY
Chain of Runt-related transcription factor 1 (Homo sapiens) + Core-binding factor subunit beta (Homo sapiens) (Q13951 whole entry, looked up): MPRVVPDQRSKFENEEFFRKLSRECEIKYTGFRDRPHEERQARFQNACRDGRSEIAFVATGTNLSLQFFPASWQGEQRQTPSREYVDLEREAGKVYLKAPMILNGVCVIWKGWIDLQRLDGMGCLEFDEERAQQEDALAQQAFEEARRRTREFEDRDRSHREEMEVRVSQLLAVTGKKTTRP
Text: NIH Chemical Genomics Center [NCGC]
NIH Molecular Libraries Probe Production centers Network [MLPCN]
Assay Submitter (PI): Paul Liu
Core Binding Factor (CBF) abnormalities are associated with 20-25% of all acute myeloid leukemias (AML), of which 5-10% are further sub classified as acute myelomonocytic leukemia with eosinophilia, also known as M4Eo in the FAB classification scheme. This subtype of leukemia is usually associated with chromosome 16 inversion (p13:q22). Chromosome 16 inversion results in formation of the fusion oncogene CBFB-MYH11, which encodes the fusion protein CBF-beta-SMMHC.
It has been hypothesized that the interference of CBF-beta and RUNX1 binding could have therapeutic implications for patients with CBF mediated leukemias. We developed a CBF-beta and RUNX1 binding assay in AlphaScreenTM format and optimized it for high throughput screening to search for inhibitors. The goal of this project is to screen MLPCN's compound collection (MLSMR) for identifying the inhibitors of the interaction between CBF-beta and RUNX1 proteins as research probes. If these probes work well in the animal models, the ultimate goal of this project is to development a new drug treatment for this disease.
This assay can not be used to assess how apparent inhibitors interfere with protein binding, and whether inhibitors specifically bind to either protein. Disruption of this protein-protein interaction, through any mechanism, is the intended target activity.
NCGC Assay Protocol Summary:
Step, Parameter, Description
(1) Reagent, 3 uL CBFb-His/RUNX1-biotin mix incubated together for 20 minutes at room temperature (30 nM each)
(2) Compound or control, 23 nL compound stock solution
(3) Incubation, 15 minutes at Room temperature
(4) Reagent, 1 uL 50 ng each of beads (Nickel beads and streptavidin beads)
(5) Incubation, 90 minutes at Room temperature
(6) Detection, Excitation=365 nm Emission=440 nm, Envision reader in AlphaScreenTM mode
Keywords: MLSMR, MLPCN, NIH Roadmap, qHTS, NCGC, Core binding factor, CBF, CBF-beta, Acute myeloid leukemia
Further: % of control where 0% means no effect.

activity, negative = inhibition, inactive:
O=C(c1ccccc1)c1cc(-c2ccccn2)c(N2CCOCC2)s1 14.4%
CC1CN(c2nc(Nc3ccccc3)nc(N)c2[N+](=O)[O-])CC(C)O1 (stereo not given) -9.51%
OCCC#Cc1ccc(CN2CCN(Cc3ccsc3)C(CCO)C2)cc1 (stereo not given) -9.41%
O=C(O)c1ccc(/C=C2/SC(=S)N(c3cccc(C(F)(F)F)c3)C2=O)cc1 7.05%
COc1ccc2nc(NC(=O)NC3CCCCC3)sc2c1 -3.84%
COc1ccc(Br)cc1C1C2C=CCC(C)C2C(=O)N1Cc1ccccc1 (stereo not given) 5.58%
COc1cc(C(=O)NCc2nnc(SCC(=O)Nc3nc4ccc(C)cc4s3)o2)cc(OC)c1OC -20.9%
COCc1cc(=O)[nH]c(-c2ccc(C(F)(F)F)cc2)n1 2.05%
COc1ccc(N2C(=O)/C(=C\c3ccco3)N=C2SCC(N)=O)cc1Cl -24%
COc1ccc(Cl)cc1NC(=O)NC(C)C(C)(C)C (stereo not given) 14.5%
CC(C)=CCC[C@]1(C)[C@@H](CC=C(C)C)C[C@@]2(CC=C(C)C)C(=O)[C@]1(C(=O)C(C)C)C(=O)C(CC=C(C)C)=C2O -1.66%
COc1ccc(/C=C/C(=O)Nc2ccc(C)cc2)cc1S(=O)(=O)N1CCOCC1 1.34%
Cc1ccc(CNC(=O)C2(C(F)(F)F)C/C(=C\CCO)CCCO2)o1 (stereo not given) 0.93%
C[C@H]1CCC[C@@]2(C)CCCC[C@]12O -0.847%
Oc1ccc(-c2c(-c3ccccc3)nn3c(C(F)(F)F)cc(C(F)(F)F)nc23)cc1 -29%
COc1ccc2oc(-c3cccc(NC(=O)CSc4ccc(Cl)cc4)c3)nc2c1 2.53%
CC[C@H](C)[C@@H](NC(=O)O[C@@H]1C(=O)c2cc(OC)ccc2O[C@H]1c1cccc(OC)c1)C(=O)OC 7.03%
COc1ccc(C2/C=C\CN(C(=O)c3ccc(C)cc3)C(Cc3ccccc3)C(=O)N2Cc2ccc(F)cc2)cc1 (stereo not given) -2%
H-EHIPA-OH 4.57%
COC(=O)C(CC(C)C)NS(=O)(=O)c1cc(Br)ccc1Br (stereo not given) 8.93%
Cc1ccc(C(=O)N/N=C\c2cc(Br)c(Br)o2)cn1 -16.1%
COc1ccc(C2/C=C\CN(CC(C)C)CC(=O)N2Cc2ccc(F)cc2)cc1 (stereo not given)
COc1ccc(C(=O)CSc2nnc(NC(=O)C3CC(=O)N(c4cccc(OC)c4)C3)s2)cc1 (stereo not given) 5.76%
COc1ccc(/C=N/NC(=O)Cn2cc(C(F)(F)F)ccc2=O)cc1 8.56%
COC(=O)c1c(NC(=O)CN(c2ccc(C)c(C)c2)S(C)(=O)=O)sc2c1CCCC2 -8.59%
COc1ccc(C(CCN2CCOCC2)c2c(OC)cc(OC)c3c2OC(=O)CC3c2ccc(OC)cc2)cc1 (stereo not given) -15.9%
COC(=O)c1nc2n(n1)C(c1ccc([N+](=O)[O-])cc1)C(C(=O)Nc1ccc(Cl)cc1)=C(C)N2 (stereo not given) -5.95%
O=C(COC(=O)c1ccc(S(=O)(=O)Nc2ccccc2)cc1)NCC1CCCO1 (stereo not given) 10.7%
C=C1CCN(Cc2ccc(OC)cc2)S(=O)(=O)c2ccccc21 13.9%
CC(C)C(NS(=O)(=O)c1ccc(-c2ccc(Br)cc2)cc1)C(=O)O (stereo not given) 9.65%
CCCC(O)(CCC)C(=O)NN(C(=O)CCl)c1cccc(C)c1 -3.73%
COc1ccc(C(=O)Nc2ccc(-n3nncc3C(C)(C)C)cc2)cc1 -0.753%
C=CCOC(=O)C(=C)C 2.23%
NCCCCC(N)C(=O)O (stereo not given) 4.1%
O=C(Cn1c(COc2ccccc2)nc2ccccc21)Nc1cc(Cl)c(Cl)cc1Cl -4.59%
C/C(=N\NC(=O)CNC(=O)C(c1ccccc1)c1ccccc1)c1ccc(C)cc1 -2.24%
COc1ccc(C(=O)NC2CCN(C(=S)NCCc3ccccc3)CC2)cc1 2.59%
O=C(Nc1cc(C(F)(F)F)ccc1Cl)c1cc2nc3c(c(C(F)(F)F)n2n1)CCCC3 3.04%
Cc1cc(OCCCCOc2ccc(C#N)cc2)ccc1[N+](=O)[O-] 15.6%
Cc1cc2c(cc1C)N(Cc1ccccc1)C1=NCCCN12 -4.11%
CCCc1cc(=O)[nH]c(SCC(=O)N2CCN(S(=O)(=O)c3ccc(C)cc3C)CC2)n1 14.9%
CCOC(=O)c1nn(-c2cccc(C)c2)cc1C(=O)c1ccccc1 -7.37%
COc1ccc(-c2nc3c(c4c2C[C@H](c2ccccc2)OC4)CN(C(=O)c2ccco2)CC3)c(C)c1 5.84% [at 13.1 µM]
COc1ccc(-c2ccc(OC(=O)NC3CCS(=O)(=O)C3)cc2)cc1 (stereo not given) 4.1%
COc1ccccc1/C=C/CN1CCC(CO)(Cc2ccccc2)CC1 3.97%
CC(=O)c1c(O)cc2n(c1=O)-c1ccc(Cl)cc1C2(C)C 1.82%
C/C(=C\c1ccccc1)C1NC(=O)c2c(sc3c2CCCC3)N1 (stereo not given) -0.931%
Cc1ccc(-n2cc(CN(C)Cc3nccn3C)c(-c3cccc(C)c3)n2)cc1 -15.4%
CC(/C=C/c1ccco1)=N/NC(=O)C1COc2ccccc2O1 (stereo not given) -3.74%
CCOc1cccc2c1OC1(CCCCC1)N1N=C(c3cccnc3)CC21 (stereo not given) 3.17%
OCCNCCOc1ccc(Cl)c(Cl)c1 -1.31%
Cc1c(CCO)c(=O)[nH]n1C(=O)c1c(F)cccc1F 0.745%
O=C1C[C@@H](c2ccc3ccccc3c2)N1S(=O)(=O)c1ccccc1[N+](=O)[O-] 9.98%
CCOC(=O)Cn1c(=O)sc2cccc(Cl)c21 5.32%
O=C(CC1C(=O)NCCN1Cc1ccc(-c2ccccc2)cc1)NCC1CCOCC1 (stereo not given) 1.5%
CCO[C@H]1OC(C(=O)Nc2ccccc2)=C[C@@H](C2CC2)[C@@H]1CCCO 11.9%
Cc1ccc2nc(-c3cccnc3)c(NC3CCCC3)n2c1 -13.5%
CCCCC/C=C\C/C=C\C/C=C\CCCCCCC(N)=O -2.43%
Cc1ccc(C2=NN(C(=O)COc3ncnc4ccccc34)C(c3ccco3)C2)cc1 (stereo not given) 9.21%
O=C(Cc1ccc(S(=O)(=O)N2CCCC2)s1)NC1CCCCCC1 -11%
O=C(Nc1ccc(-c2csc(Nc3cccc(C(F)(F)F)c3)n2)cc1)c1cccc(C(F)(F)F)c1 19.3%
CC[C@H](C)[C@H](NC(=O)[C@H](Cc1ccc(O)cc1)NC(=O)[C@@H](NC(=O)[C@H](CCCN=C(N)N)NC(=O)[C@@H](N)CC(=O)O)C(C)C)C(=O)N[C@@H](Cc1cnc[nH]1)C(=O)N1CCC[C@H]1C(=O)N[C@@H](Cc1ccccc1)C(=O)O 26.2%
COc1ccc(CCn2c(NN=C3CCCC3)nc3c2c(=O)[nH]c(=O)n3C)cc1 -24.2%
CN(C)/C=C(/C(=O)c1ccc(F)cc1)S(=O)(=O)c1ccc(F)cc1 1.81%
COc1ccc(C2c3[nH]c4ccccc4c3CCN2CCCn2cccn2)cc1C (stereo not given) -29.3%
S=c1nc(C23CC4CC(CC(C4)C2)C3)nc2sccn12 -0.607%
Cc1ccc(-c2ccc(/C=C(\C#N)C(N)=S)o2)c([N+](=O)[O-])c1 -23.3%
Cc1cccc(N2CCN(C(=O)c3cccc(S(=O)(=O)N4CCc5ccccc5C4)c3)CC2C)c1 (stereo not given) -11.3%
CCO[C@@H]1OC(C(=O)NC2CC2)=C[C@H](C)[C@H]1CCCO 12.6%
CCC1(CC)C(=O)C2=C3C1[C@H](C(=O)OC)C=C(C(=O)OC)C[C@H]3[C@H]1C(=O)N(Cc3ccccc3)C(=O)[C@H]1[C@H]2C (stereo not given in full) -0.944%
CC(=O)OCC(NC(=O)C(Cc1ccccc1)NC(=O)OC(C)(C)C)C1OC(n2ccc(=O)[nH]c2=O)C(OC(C)=O)C1OC(C)=O (stereo not given) 2.78%
COc1cc(S(=O)(=O)N2CCOCC2)ccc1NC(=O)COc1ccc(N(C)S(=O)(=O)c2ccc(C)cc2)cc1 -0.159%
CNC(=O)/C(C#N)=C/c1c(F)cccc1Cl -5.52%
CCCCNC(=O)CSc1nc2ccc(NC(=O)CSc3nnc(N)s3)cc2s1 -1.53%
CN(CC(=O)Nc1ccc(F)cc1)CC(=O)Nc1ccc(Cl)c(S(=O)(=O)N2CCOCC2)c1 2.15%
NC(=O)c1ccc(NC(=O)COC(=O)c2c3c(nc4ccccc24)/C(=C\c2ccc4c(c2)OCO4)CCC3)cc1 -4.8%
COc1cc(OC)c2c(C)cc(=O)oc2c1C(CCN1CCCCC1)c1ccc(N(C)C)cc1 (stereo not given) -27.7%
Cc1cc(C(=O)NCCc2ccc(Cl)cc2)n(-c2ccccc2)n1 7.58%
Cc1ccc(CNC(=O)C2(C(F)(F)F)C/C(=C\Cc3ccccc3)CCCO2)o1 (stereo not given) 3.01%
CCCN1CCC(=O)N(C(CSc2ccc(C)cc2)Cc2ccccc2)CC1 (stereo not given) 16.7%
Cn1ncc(N2CCN(S(=O)(=O)c3ccc(Br)cc3)CC2)c(Cl)c1=O 2.59%
CC1(C)OC(C(O)(c2ccccc2)c2ccccc2)C(C(O)(c2ccccc2)c2ccccc2)O1 (stereo not given) 6.37% [at 13.1 µM]
CCc1c(C)nc2c(-c3ccccc3)c(C)nn2c1Nc1ccc(NC(C)=O)cc1 16.4%
Cn1ncc2c(NNC(=O)Cc3cccc4ccccc34)ncnc21 -4.15%
O=c1ccn([C@@H]2O[C@H](COP(=O)(O)OP(=O)(O)OP(=O)(O)O)[C@@H](O)[C@H]2O)c(=O)[nH]1 6.66%
CCC/C(C)=N\Nc1nc2c(c(=O)n(C)c(=O)n2C)n1C 6.87%
O=C1CN(Cc2ccccc2)S(=O)(=O)c2ccccc21 -4.13%
CCc1nnc(NC(=O)[C@@H](NC(=O)c2cccc(C)c2)C(C)C)s1 2.27%
O=[N+]([O-])c1ccccc1S(=O)(=O)Nc1cccc2cccnc12 -10.9%
N#Cc1c(C(F)(F)F)cc(-c2cccs2)nc1N1CCCCC1 9.34%
COc1ccc2nc(NC(=O)[C@@H]3CCCN3C(=O)c3cccs3)sc2c1 6.2%
Cc1ccc(OCCCCN2CCCCC2)c(Br)c1 4.27%
C[C@H]1Cc2c(-c3ccccc3)nc3c(c2CO1)CN(C(=O)C1CC1)CC3 -2.96% [at 13.1 µM]
COc1ccc(-c2nc3c(c4c2C[C@H](c2ccccc2)OC4)CN(S(=O)(=O)c2c(C)noc2C)CC3)c(C)c1 2.29% [at 13.1 µM]
CCOC(=O)C1=C(CSc2nnnn2C)N(C)C(=O)NC1c1ccccc1 (stereo not given) 3.15%
